# Test results reported in PubChem BioAssay (NCATS).
# Results filed as inconclusive are left out. Where a call stands in place of a potency, no number is given. A number with no mark means an inactive call. The source made the active and inactive calls. The call rests on the fitted dose curve; in most records, active means well fitted cell-killing curve with a large enough effect; inconclusive means small, poorly fitted or top-dose-only effect; inactive means flat fitted curve, though single readings scatter.
# Test: SDT Cancer Cell Toxicity qHTS against the NCATS CANVASS Library (AID 1347365); further: nearly all actives have a fitted effect of over 60% in size
# Settings: SDT dog glioma viability, ATP luminescence, 72 h; series mostly up to 46.1 µM
# Text: Natural products and their derivatives continue to be wellsprings of nascent therapeutic potential. However, many laboratories have limited resources for biological evaluation, leaving their previously isolated or synthesized compounds largely or completely untested. To address this issue, the Canvass library of natural products was assembled (https://tripod.nih.gov/canvass), in collaboration with academic and industry researchers, for quantitative high-throughput screening (qHTS) across a diverse set of cell-based and biochemical assays. The pure (>85% purity by liquid chromatography/mass spectrometry [LC/MS]) Canvass library of 346 natural products were submitted by 45 academic laboratories and companies around the world. We collected pure natural products to circumvent deconvolution and structure elucidation due to time and resource limitations. The library was formatted into 1536-well plates and evaluated in 50 qHTS (in an 11-pnt concentration series) bioassays with broad scope of disease-relevant mechanisms. The resulting data set from 50 different assays was then systematically analyzed to identify overall trends and specific natural products with interesting biological activities. Reported herein are the results of each individual qHTS and their corresponding assay protocol. This assay uses ATP (luminescence) content to measure the cytotoxiciy of compounds on SDT dog glioma cancer cell line. National Center for Advancing Translational Sciences (NCATS), Rockville, MD National Institute of Health (NIH), Bethesda, Maryland
# Cancer Cell Toxicity qHTS protocol: for cell lines G06, J3T, and SDT. 1. In a 1536 well, tissue culture treated white solid bottom plates (Corning 7494), 5 uL of SDT cell solution (final concentration of 500 cells / well) was dispensed using the Multidrop Combi dispenser (Thermo Fisher Scientific) into columns 2, 3, 5-48. 2. Control and Compounds were pin transferred (~23 nL volume) to the assay plates via Wako Pin-tool (Wako Automation, Richmond VA) equipped with a 1536 pin head. The compounds were transferred to columns 5-48 resulting in a final concentration ranging from 0.17 nM to 103 uM. Dose response titration of Bortezomib was pin transferred into column 2 (1mM; 1:2 dilution; 16 points) resulting to a final concentration range of 0.1 nM - 4.6 uM. 3. The assay plates were further incubated in the at 37C, 5% CO2, 95% Rh for 72 hr. 4. After incubation, 3 uL of CellTiterGlo reagent (Promega) was added to the assay plates (column 1-48, rows 1-32) and centrifuged for 15 sec at 1000 rpm to remove bubbles. 5. Luminescence signal was acquired via the ViewLux plate reader (PerkinElmer) using a clear emission filter, 2 sec exposure, and 1x binning settings.
# Potency means the concentration at half of the fitted maximal effect.
SMILES,Potency,"activity change, negative = cytotoxicity"
C[C@@H]1O[C@H](c2c(O)cc(O)c3c(=O)cc(-c4ccc(O)cc4)oc23)[C@H](O)[C@H](O)[C@H]1O,inactive,–
C=C(C)[C@@H]1CC[C@]2(C)CC[C@]3(C)[C@H](CC[C@@H]4[C@@]5(C)CC[C@H](O)C(C)(C)[C@@H]5CC[C@]43C)[C@@H]12,inactive,–
CS/C=C/C(N)=O,inactive,–
COc1ccc2oc3c(OC)c(OC)c(OC)c(OC)c3c(=O)c2c1,–,-18.8% [at 9.19 µM]
CC1C(=O)C23CCC1C[C@]21O[C@@H]2C(C)(C)C=CC(=O)[C@@]23COC1=O (stereo not given in full),inactive,–
O=C(O)CC1OC(=O)c2c(O)cccc21 (stereo not given),13.2 nM (active),–
C/C=C/C(=O)[C@@H](C)C1=CC(=O)C2=C(O[C@@]34CC[C@H](O)C(C)(C)[C@@H]3CC[C@H](C)[C@@]4(C)C2)C1=O,2960 nM (active),–
C/C=C/c1cc(OC)c2c(c1)[C@@H](C)[C@H](c1ccc(O)c(OC)c1)O2,inactive,–
C=C[C@@]1(C)CC[C@@H]([C@H](C)C(=O)/C=C/C(C)C)O1,inactive,–
O=C(O)Cc1c[nH]c2ccccc12,inactive,–
C/C(=C\[C@H](C)C(=O)CCCC1CC(=O)NC(=O)C1)[C@@H]1OC(=O)/C=C/CC/C=C/C[C@@H](O)[C@@H]1C,935 nM (active),–
Oc1ccc([C@H]2Oc3ccc(/C=C/c4cc(O)cc(O)c4)cc3C2c2cc(O)cc(O)c2)cc1 (stereo not given in full),inactive,–
CCC1=C2CCCN3C(=O)O[C@H]([C@H]1OC(C)=O)[C@H]23,inactive,–
C[C@@H](CCC[C@]1(C)C(=O)C=C[C@]23C[C@H]4C[C@H](O[C@@]4(C)C2)C31)C(=O)N[C@@H](CO)C(=O)O (stereo not given in full),inactive,–
C[C@@H]1O[C@@H](O[C@@H]2[C@@H](O)[C@H](O[C@@H]3[C@@H](O)[C@@H](O)C(O[C@H]4[C@H](OC(=O)[C@]56CCC(C)(C)C[C@H]5C5=CCC7[C@@]8(C)C[C@H](O)[C@H](O[C@@H]9C[C@H](CO)[C@@H](O)[C@H](O)[C@H]9O)[C@@](C)(CO)C8[C@H](O)C[C@@]7(C)[C@]5(C)CC6)OC[C@H](O)[C@@H]4O)O[C@H]3C)OC[C@H]2O)[C@H](O)[C@H](O)[C@H]1O (stereo not given in full),inactive,–
CC12C[C@]3(O)O[C@@H](O1)[C@]1(COC(=O)c4ccccc4)[C@@H]3CC21OC1OC(CO)C(O)C(O)C1O (stereo not given in full),inactive,–
COc1c(O)cc2oc(-c3ccccc3)cc(=O)c2c1O,inactive,–
COC1C(O)C(OC(N)=O)C(Oc2ccc3c(O)c(NC(=O)c4ccc(O)c(CC=C(C)C)c4)c(=O)oc3c2C)OC1(C)C (stereo not given),inactive,–
C=C1C[C@@]23C=CC(=O)[C@@](C)(CCCC(C)C(=O)O)[C@@H]2C[C@@H]1CC3 (stereo not given in full),inactive,–
O=c1cc(-c2ccc(O)cc2)oc2c([C@@H]3OC(CO)[C@H](O)[C@@H](O)[C@H]3O)c(O)cc(O)c12 (stereo not given in full),inactive,–

SMILES,Potency,"activity change, negative = cytotoxicity"
CO[C@@H]1[C@H](O)[C@@H](C)O[C@@H](OC[C@@H]2C(C)OC(=O)/C=C/[C@H](C)C(O[C@@H]3O[C@H](C)CC4(OC(=O)O[C@@H]4C)C3O)[C@@H](C)CC(C)C(=O)CC[C@H]3OC23)[C@@H]1OC (stereo not given in full),inactive,–
C/C=C1/CC[C@@H]2c3[nH]c4ccccc4c3CCN2C1,inactive,–
CC1=CC[C@@]2(C[C@@H]1O)[C@@H](C(=O)O)CC[C@H]2C(C)C,inactive,–
CCCCCCCCC[C@@H]1C[C@@H]2CC[C@H]3[C@@H](C(=O)OCCCCN=C(N)N)[C@@H](C)N=C(N1)N23,2580 nM (active),–
COc1cc(/C=C2/C(=O)N(c3ccc(O)cc3C(=O)O)[C@H](c3ccc(O)c(OC)c3)C2C(=O)Nc2ccc(O)cc2C(=O)O)ccc1O (stereo not given in full),inactive,–
CN1C(=O)[C@]23SS[C@@]1(C)C(=O)N2[C@H]1Nc2ccccc2[C@]1(c1c[nH]c2ccccc12)[C@@H]3O,743 nM (active),–
CO[C@@H]1C[C@@H](C[C@H]2CC[C@H](C)[C@H]([C@@H](C)C(=O)O)O2)O[C@]2(O[C@](C)([C@H]3CC[C@@](C)([C@@H]4O[C@@H]([C@H]5O[C@](C)(O)[C@H](C)C[C@@H]5C)C[C@@H]4C)O3)C[C@H]2C)[C@@H]1C,93.5 nM (active),–
CC(=O)[C@@H]1[C@@H](O)C[C@H]2[C@]3(C)CC[C@H]4C(C)(C)CCC[C@]4(CO)[C@H]3C[C@H]3OC(=O)[C@@H]1[C@@]32C,inactive,–
COc1ccc(CCCc2cc(O)c(OC)c(O)c2)c(O)c1O,166 nM (active),–
CO[C@@H]1[C@H](O)[C@@H](C)O[C@@H](OC[C@H]2/C=C/C=C/C(=O)C(C)C[C@H](C)C(O[C@@H]3O[C@H](C)CC4(OC(=O)O[C@@H]4C)C3O)[C@@H](C)/C=C/C(=O)OC2C)[C@@H]1OC (stereo not given in full),inactive,–
C=C[C@]1(C)CC[C@@H]([C@H](C)C(=O)/C=C/C(C)C)O1,inactive,–
C[C@@H]1C(=O)[C@]23CC[C@H]1C[C@]21O[C@H]2C(C)(C)C=CC(=O)[C@@]23COC1=O,inactive,–
C/C1=C/[C@@H](C)[C@H](O)C/C=C/CC/C=C/C(=O)O[C@@H]1[C@H](C)C(=O)/C=C/CC1CC(=O)NC(=O)C1,9350 nM (active),–
O=C(O)CC1OCc2c(O)cccc21 (stereo not given),inactive,–
O=C1C[C@@H](c2ccc(O)c(-c3c(O)cc(O)c4c3O[C@H](c3ccc(O)cc3)CC4=O)c2)Oc2cc(O)cc(O)c21,inactive,–
CN1CC[C@]2(c3cccc4c3N[C@@H]3N(C)CC[C@]43[C@@]34CCN(C)[C@@H]3Nc3ccccc34)c3ccccc3N[C@H]12,2960 nM (active),–
C[C@@H](O)[C@H]1OC(=O)C=C2[C@]3(C)[C@H]4[C@H](OC(=O)[C@@]4(C)[C@@H](O)[C@H]4O[C@H]43)[C@H]3O[C@@]231,1180 nM (active),–
CC(O)/C=C/C1(O)C(C)(C)CC(O)CC1(C)O (stereo not given),inactive,–
CC1(C)[C@H](Br)CC[C@]23C[C@]4(C)C(=O)CC12C[C@H]34,inactive,–
OCc1ccc2ocnc2c1,inactive,–
